According to PubChem BioAssay AID1159580 (chemical genetic matrix, 2015):
Where “and” joins values, the source holds several entries; their conditions need not be identical. Equal entries are not always repeated. Hit rate of the full screen: of about 5,500 compounds, about 2,000 (36%) were called active. About 18% were inconclusive and are not listed. No stated cut-off is given here; in the data, active means normalized growth mostly below about 0.91 (no sharp cut-off); inconclusive means no clear call, values can overlap the other calls; inactive means mostly above about 0.92. Some of the results follow.

Assay: chemical genetic growth profiling, strain panel (AID 1159580);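 further: tested at 20 µM; growth read once vehicle control cultures reached saturation at 30 °C; 1 = growth at the plate median or of vehicle wells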
Conditions: S. cerevisiae deletion strains, growth OD

Measured: normalized growth

O=C(N[C@@H](CO)[C@H](O)c1ccc([N+](=O)[O-])cc1)C(Cl)Cl
inactive: locus YAL013W, strain DEP1, stronger effect = lower value 1 | locus YAL021C, strain ccr4, stronger effect = lower value 1.01 | locus YAL026C, strain drs2, stronger effect = lower value 1.03 | locus YAL030W, strain snc1, stronger effect = lower value 0.999 | locus YBL061C, strain skt5, stronger effect = lower value 0.995 | locus YBR009C, strain hhf1, stronger effect = lower value 1.03 | locus YBR021W, strain FUR4, stronger effect = lower value 1.03 | locus YBR023C, strain chs3, stronger effect = lower value 1.02 | locus YBR171W, strain sec66, stronger effect = lower value 1.02 | locus YBR229C, strain ROT2, stronger effect = lower value 1 | locus YBR231C, strain swc5, stronger effect = lower value 1.01 | locus YBR279W, strain paf1, stronger effect = lower value 1.02 | locus YCL011C, strain gbp2, stronger effect = lower value 1.02 | locus YCL016C, strain dcc1, stronger effect = lower value 1.02 | locus YCL029C, strain bik1, stronger effect = lower value 1.03 | locus YCL061C, strain MRC1, stronger effect = lower value 0.998 | locus YCL069W, strain vba3, stronger effect = lower value 1.02 | locus YCR088W, strain abp1, stronger effect = lower value 1.02 | locus YDL005C, strain med2, stronger effect = lower value 1 | locus YDL035C, strain GPR1, stronger effect = lower value 0.997 | locus YDL040C, strain nat1, stronger effect = lower value 1.01 | locus YDL074C, strain BRE1, stronger effect = lower value 1.03 | locus YDL101C, strain DUN1, stronger effect = lower value 1.01 | locus YDL134C, strain PPH21, stronger effect = lower value 1 | locus YDL185W, strain tfp1, stronger effect = lower value 1.01 | locus YDL192W, strain arf1, stronger effect = lower value 1.01 | locus YDR001C, strain nth1, stronger effect = lower value 1.02 | locus YDR069C, strain doa4, stronger effect = lower value 1.02 | locus YDR101C, strain arx1, stronger effect = lower value 1.01 | locus YDR137W, strain rgp1, stronger effect = lower value 1.03 | locus YDR150W, strain NUM1, stronger effect = lower value 0.997 | locus YDR159W, strain sac3, stronger effect = lower value 0.982 | locus YDR162C, strain NBP2, stronger effect = lower value 1 | locus YDR195W, strain ref2 1.09 | locus YDR297W, strain sur2, stronger effect = lower value 1.02 | locus YDR318W, strain mcm21, stronger effect = lower value 1.01 | locus YDR334W, strain swr1, stronger effect = lower value 1 | locus YDR335W, strain msn5, stronger effect = lower value 1.01 | locus YDR388W, stronger effect = lower value 1.01 | locus YDR392W, strain spt3, stronger effect = lower value 0.981 | locus YDR502C, strain sam2, stronger effect = lower value 1.01 | locus YEL003W, strain gim4, stronger effect = lower value 1.01 | locus YEL037C, strain rad23, stronger effect = lower value 1.01 | locus YEL061C, strain CIN8 (second series), stronger effect = lower value 1.02 | locus YEL061C, strain CIN8, stronger effect = lower value 0.996 | locus YER015W, strain faa2, stronger effect = lower value 1.02 | locus YER016W, strain bim1, stronger effect = lower value 1.01 | locus YER110C, stronger effect = lower value 1.01 | locus YER111C, strain swi4, stronger effect = lower value 1.02 | locus YER155C, strain BEM2 (second series), stronger effect = lower value 0.993 | locus YER155C, strain BEM2, stronger effect = lower value 1 | locus YER167W, strain BCK2, stronger effect = lower value 0.987 | locus YFR010W, strain ubp6, stronger effect = lower value 1.02 | locus YGL078C, strain dbp3, stronger effect = lower value 1 | locus YGL086W, strain mad1, stronger effect = lower value 0.994 | locus YGL167C, strain pmr1, stronger effect = lower value 1.01 | locus YGL173C, strain kem1, stronger effect = lower value 1.03 | locus YGL227W, strain vid30, stronger effect = lower value 1.04 | locus YGL240W, strain doc1, stronger effect = lower value 0.983 | locus YGL248W, strain PDE1, stronger effect = lower value 0.998 | locus YGL253W, strain hxk2, stronger effect = lower value 1.03 | locus YGR078C, strain PAC10, stronger effect = lower value 1.02 | locus YGR135W, strain pre9, stronger effect = lower value 1.01 | locus YGR229C, strain SMI1, stronger effect = lower value 0.994 | locus YGR252W, strain gcn5, stronger effect = lower value 0.947 | locus YHR013C, strain ard1, stronger effect = lower value 1.01 | locus YHR027C, strain rpn1, stronger effect = lower value 1.02 | locus YHR030C, strain SLT2, stronger effect = lower value 0.998 and 0.975 | locus YHR079C, strain IRE1 (second series), stronger effect = lower value 1.02 | locus YHR079C, strain IRE1, stronger effect = lower value 1 | locus YHR094C, strain hxt1, stronger effect = lower value 1.01 | locus YHR129C, strain ARP1, stronger effect = lower value 1.01 | locus YHR142W, strain chs7, stronger effect = lower value 1.05 | locus YHR200W, strain rpn10, stronger effect = lower value 1.01 | locus YIL066C, strain RNR3, stronger effect = lower value 1.01 | locus YIL073C, strain SPO22, stronger effect = lower value 0.964 | locus YIL125W, strain kgd1, stronger effect = lower value 0.998 | locus YIR030C, strain dcg1, stronger effect = lower value 1.01 | locus YJL092W, strain hpr5, stronger effect = lower value 1.02 | locus YJL095W, strain BCK1 (second series), stronger effect = lower value 1.02 | locus YJL095W, strain BCK1, stronger effect = lower value 1.04 and 0.945 | locus YJL115W, strain asf1, stronger effect = lower value 1.01 | locus YJL129C, strain trk1, stronger effect = lower value 1.01 | locus YJL134W, strain LCB3, stronger effect = lower value 1 | locus YJL154C, strain vps35, stronger effect = lower value 1.03 | locus YJL164C, strain tpk1, stronger effect = lower value 1.03 | locus YJL166W, strain qcr8, stronger effect = lower value 1.02 | locus YJL168C, strain set2, stronger effect = lower value 1.01 | locus YJL187C, strain SWE1 (second series), stronger effect = lower value 1.02 | locus YJR043C, strain POL32, stronger effect = lower value 1.03 | locus YJR066W, strain TOR1, stronger effect = lower value 0.962
